Bioassay records as filed in PubChem.
In the library only some 3.6% were active in any assay of this set; here they are far more common.
Pf apPOL inh: Pf-apPOL DNA polymerase inhibition; Recombinant Pf-apPOL, molecular beacon fluorescence, 1.5 h; inhibition, % at 10 µM; AID 1794808; hit rate 0.25% among 210,000
mHTT CaM bind: disrupts binding of mutant huntingtin to calmodulin. AlphaScreen His-mHTT/GST-CaM binding, luminescence. inhibition, % at 15 µM. hit rate 3.6% among 190,000. AID 1671202
Large screens that a line does not name were inactive; ! = not confirmed by another sample. Rule as the data show it: active = inhibition above about 50%; inactive = the rest.

O=C(CCCN1C(=O)c2cccnc2C1=O)NC(c1ccccc1)c1ccccc1	none
O=[N+]([O-])c1ccc(N2CCN(CCO)CC2)c2ncccc12	none
O=[N+]([O-])c1ccc2nc(N3CCOCC3)sc2c1	none
CCOc1ccccc1C1C(C(=O)Nc2ccc(C)cc2C)=C(C)Nc2nnnn21 (stereo not given)	none
N#CC1=C(N)SC(N)=C(C#N)C1c1ccc(Cl)c([N+](=O)[O-])c1	mHTT CaM bind 77
Cn1c(=O)c(C(=O)NCc2ccc(F)cc2)nc2cccnc21	none
COc1cc(C2=NOC(C(=O)Nc3cccc(C(F)(F)F)c3)C2)cc(OC)c1OC (stereo not given)	none
COc1cc(/C=C2\SC(=NS(=O)(=O)c3ccc(C)cc3)NC2=O)cc(OC)c1OC	none
N#CC1=C(S)NC2=C(C(=O)CCC2)C1Cc1ccccc1 (stereo not given)	mHTT CaM bind 59.0
COC(=O)c1ccc(C(=O)Nc2nnc(-c3ccn(C(C)C)n3)o2)cc1	mHTT CaM bind 65
O=S(=O)(c1cccs1)n1nnc2ccccc21	mHTT CaM bind 84!
CC=CC(=O)Oc1cc(C)[nH]c(=O)c1[N+](=O)[O-]	none
CCOc1ccc(C2=C/C(=C\c3ccc(Br)o3)C(=O)O2)cc1	mHTT CaM bind 98.0
Cc1cc(C)cc(NC(=O)CSc2cn(CCNC(=O)c3ccc(F)cc3)c3ccccc23)c1	mHTT CaM bind 78
O=C(NCc1cccc(F)c1)N1CCC(CCOc2cccnc2)CC1	none
CNC1C(OC2C(OC3C(O)C(O)C(N=C(N)N)C(O)C3N=C(N)N)OC(C)C2(O)CO)OC(CO)C(O)C1O (stereo not given)	none (no result: mHTT CaM bind)
COc1cccc(C2CC(c3ccc(Cl)cc3)=NC3(CCN(C(C)=O)CC3)N2)c1O (stereo not given)	mHTT CaM bind 58
COCC(=O)N1CCc2c(c(C(=O)NCc3ccc(Cl)cc3)nn2C)C1	none
COc1ccc(/C=c2\sc3n(c2=O)CN(c2cccc(F)c2)CN=3)cc1	none
Cn1ccnc1SCC(=O)N1c2ccccc2C(C)(c2ccc(Cl)cc2)CC1(C)C (stereo not given)	mHTT CaM bind 61
CCc1nn2cc(-c3ccc(Cl)cc3)nc2s1	none
COc1ccc(Cl)cc1C(=O)Nc1cnc(N2CCCCC2)nc1	none
CCOC(=O)c1c(S(=O)(=O)Nc2ccc(C(F)(F)F)cc2)n[nH]c1C	none
Cc1ccc(C)c(-c2noc(-c3c(O)c4ccccc4[nH]c3=O)n2)c1	none
CN(C)C(=O)c1sc2ccccc2c1Cl	none
CCOC(=O)C(=O)NCCC1CCCCN1S(=O)(=O)c1ccc(F)cc1C (stereo not given)	none
Cc1cc(C)c2sc(N(CCN(C)C)C(=O)c3ccccc3[N+](=O)[O-])nc2c1	mHTT CaM bind 84
O=C(ON=C1CCSCC1)c1ccc(Br)cc1	none
CN1CCN(C(=O)c2ccc3c(c2)N(S(C)(=O)=O)CC3)CC1	none
O=C(Cc1ccc(F)cc1)N1CCc2ccccc21	none
COc1cc(OC)c(NC(=O)c2cccc([N+](=O)[O-])c2)cc1Cl	none
Cc1ccc(N2CC(C(=O)N(C)Cc3ccccc3)CC2=O)cc1Cl (stereo not given)	mHTT CaM bind 61
CCOc1ccc(CCN2C(=O)CCC2(C)C(=O)NCCCOC)cc1 (stereo not given)	none
O=C(O)C1C2C=CC(C2)C1C(=O)Nc1ncccc1O (stereo not given)	Pf apPOL inh 80
CC(=O)Nc1ccc(Nc2cc(C(C)C)c(O)c(C(C)C)c2)cc1	mHTT CaM bind 74
O=C(CSc1cccc2cccnc12)Nc1ccccc1	none
O=C(NCCO)C(O)(c1ccc(Cl)cc1)c1ccc(Cl)cc1	none
Cc1ccc(N2C(=O)C3C(c4ccccc4Cl)OC4(C(=O)c5ccccc5C4=O)C3C2=O)cc1 (stereo not given)	none
COc1ccc(C(CCN2CCN(c3ccccc3)CC2)c2c(OC)cc(OC)c3c(-c4ccccc4)cc(=O)oc23)cc1 (stereo not given)	none
Cc1ccc(NC(=O)C2CCN(c3cc(=O)n(C)c(=O)n3C)CC2)cc1	none
Oc1ccc(Cl)cc1C1=NNC(c2ccccc2F)C1 (stereo not given)	mHTT CaM bind 54
C[C@H](c1ccccc1)N1C[C@H](COCc2ccccc2)Oc2cc(N3CCC[C@@H]3CO)ccc2S1(=O)=O	none
CNc1ccc(C(=O)N2CCOC(COc3ccc4c(c3)CCCC4)C2)cc1 (stereo not given)	mHTT CaM bind 52
CCC(=O)NCc1nc2c(n1C)CN(S(=O)(=O)c1ccc(C)c(Cl)c1)CC2	none
COc1cccc(CNc2ccc3c(c2)ncn3-c2ccccc2)c1OC	none
O=C(CCc1csc(NC(=O)c2ccc(F)cc2)n1)Nc1nc(-c2ccco2)cs1	mHTT CaM bind 58
CC(Oc1ccccc1)C(=O)N[C@@H]1C(=O)N2[C@@H]1SC(C)(C)[C@@H]2C(=O)OCc1ccccc1 (stereo not given in full)	none
CCOc1ccc(NC(=O)CN(C)S(=O)(=O)c2ccc3[nH]c4c(c3c2)CCCC4)cc1	none
O=C(O)c1cccc(Nc2nc(-c3ccc(Cl)cc3Cl)nc3ccccc23)c1	none
C=C(C)C1CC=C(CNc2ccc(OC)c(OC)c2)CC1 (stereo not given)	mHTT CaM bind 86.1
CC(C)(C)N1Cc2nnn(Cc3ccccc3)c2-c2cc(F)ccc2S1(=O)=O	none
